An excerpt weighted towards active compounds, which were near 3% of everything screened.
SENP7 inh = SENP7 protease inhibitors, primary screen, biochemical, luminescence, uHTS; recombinant SENP7, Z-RLRGG-aminoluciferin luminescence, 40 min; inhibition, % at 5 µM; AID 434973, 2010; 330,000 compounds, 1.5% hits;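 active = inhibition above about 50% at the single test dose, limit read from the data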;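 also: plate controls were DMSO with enzyme for no effect and no enzyme buffer wells for full effect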
Target sequence (Q9BQF6 706-1050 limits assumed): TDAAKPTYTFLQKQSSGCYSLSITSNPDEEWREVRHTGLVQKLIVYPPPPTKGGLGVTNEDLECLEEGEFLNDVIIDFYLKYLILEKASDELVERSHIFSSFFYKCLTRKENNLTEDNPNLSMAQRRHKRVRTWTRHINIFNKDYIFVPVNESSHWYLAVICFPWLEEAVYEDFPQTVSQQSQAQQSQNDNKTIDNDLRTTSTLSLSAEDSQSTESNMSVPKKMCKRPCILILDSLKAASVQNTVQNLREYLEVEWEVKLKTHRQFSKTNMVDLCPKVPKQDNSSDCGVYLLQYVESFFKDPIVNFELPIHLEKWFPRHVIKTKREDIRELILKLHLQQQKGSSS
SENP8 block-1 = human SENP8 protease inhibitors, primary screen, biochemical, fluorescence, Nedd8 protein substrate, uHTS | Sentrin-specific protease 8 (Homo sapiens), Q96LD8 | recombinant SENP8 | 360,000 compounds, 0.64% hits | inhibition, % at 20 µM; in the data active = inhibition mostly above about 40%, no sharp cut-off; inactive = mostly below about 27%
Target sequence (Q96LD8 whole entry, looked up): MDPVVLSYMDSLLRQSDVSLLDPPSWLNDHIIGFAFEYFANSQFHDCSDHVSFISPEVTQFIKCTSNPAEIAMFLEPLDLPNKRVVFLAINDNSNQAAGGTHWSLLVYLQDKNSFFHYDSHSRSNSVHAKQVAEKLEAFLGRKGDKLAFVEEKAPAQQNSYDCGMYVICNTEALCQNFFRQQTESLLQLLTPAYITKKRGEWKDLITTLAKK
SENP6 block = SENP6 protease inhibitors, primary screen, biochemical, luminescence, uHTS; Sentrin-specific protease 6 (Homo sapiens), Q9GZR1; Recombinant SENP6 catalytic domain, aminoluciferin luminescence; inhibition, % at 10 µM; 330,000 compounds, 1.8% hits;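 active = inhibition above about 50% at the single tested dose, limit read from the data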;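 also: plate controls were DMSO wells with enzyme for no effect and DMSO wells lacking enzyme for full effect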
TRAIL sens C8 = viability loss with TRAIL in NB7+C8 cells, primary screen, TRAIL sensitizer project, cell-based, ATPlite luminescence; inhibition (viability loss, TRAIL sensitization), % at 10 µM; AID 624354, 2012; 360,000 compounds, 1% hits;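 active = compounds causing at least 50% loss of cell viability in the single-dose screen, relative to plate controls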
PPC-1+TRAIL kill = compounds killing PPC-1 cancer cells with TRAIL present, primary screen, TRAIL potentiator project, ATPLite luminescence, uHTS; AID 1443, 2008; PPC-1 cells + TRAIL, ATPLite viability luminescence; 220,000 compounds, 0.41% hits; cell killing (% activity), % at 4 µM or 5 µM;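 active = cell killing above 50% in the first pass at 4 µM, then a duplicate retest at 5 µM averaging 50% or more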;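 also: plate controls were cells with TRAIL plus DMSO for no effect and medium-only wells lacking cells for full effect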
SENP8 block-2 = SENP8 protease inhibitors, primary screen, biochemical, luminescence. Sentrin-specific protease 8 (Homo sapiens), Q96LD8. purified SENP8, Z-RLRGG-aminoluciferin cleavage. inhibition, % at 10 µM. 330,000 compounds, 1.2% hits. AID 2540, 2010; in the data active = inhibition above about 50%
* hit, by the source's call.

How did O=[N+]([O-])c1ccc(N2CCN(CCO)CC2)cc1Sc1ccccn1 do in these assays?
SENP7 inh: 0; SENP8 block-1: 19; SENP6 block: -2; TRAIL sens C8: -1; PPC-1+TRAIL kill: 3; SENP8 block-2: 1

How did NC(c1csc(NC(=O)Nc2ccc(OC(F)(F)F)cc2)n1)C1CCCCC1 (stereo not given) do in these assays?
SENP8 block-1: 7; TRAIL sens C8: 85*

How did COC(=O)[C@@H](Cc1c[nH]c2ccccc12)NC(=O)C1CCCN(S(=O)(=O)c2ccc(C)cc2)C1 (stereo not given in full) do in these assays?
SENP7 inh: 8; SENP8 block-1: 14; SENP6 block: -16; TRAIL sens C8: -13; SENP8 block-2: -1

How did CCC(=O)Nc1cccc(NC(=S)NC(=O)c2cc3ccccc3o2)c1 do in these assays?
SENP7 inh: 76*; SENP8 block-1: 15; SENP6 block: 10; TRAIL sens C8: 14; PPC-1+TRAIL kill: 5; SENP8 block-2: -1

Results for COc1ccc2nc(NC(=O)c3ccccc3[N+](=O)[O-])sc2c1 ?
SENP7 inh: -1; SENP8 block-1: 15; SENP6 block: 12; TRAIL sens C8: -10; SENP8 block-2: 1

Results for COc1cccc(CN2c3ccc(Br)cc3C(=O)CS2(=O)=O)c1 ?
SENP7 inh: 6; SENP8 block-1: -10; SENP6 block: -6; TRAIL sens C8: 15; SENP8 block-2: 0

How did CCCCc1ccc(/C(C)=N/NC(=O)C2CCCC2)cc1 do in these assays?
SENP7 inh: 14; SENP8 block-1: 3; SENP6 block: -24; TRAIL sens C8: -5; SENP8 block-2: -4

How did CCOc1ccc(NC(=O)CC2Nc3ccccc3NC2=O)cc1 (stereo not given) do in these assays?
SENP7 inh: 7; SENP8 block-1: -50; SENP6 block: 11; TRAIL sens C8: 4; PPC-1+TRAIL kill: 2; SENP8 block-2: 4

What do the screens show for `Cc1ccc(C(=O)c2no[n+]([O-])c2C(=O)c2ccc(C)cc2)cc1`?
SENP7 inh: 10; SENP8 block-1: 22; SENP6 block: -1; TRAIL sens C8: 93*; PPC-1+TRAIL kill: 10; SENP8 block-2: 2

How did CCNc1ccc2noc3c2c1C(=O)c1ccccc1-3 do in these assays?
SENP7 inh: -14; SENP8 block-1: 42*; SENP6 block: -11; TRAIL sens C8: 23; PPC-1+TRAIL kill: 22; SENP8 block-2: 6

How did CC1=NN(c2nc(-c3ccc(C)cc3)cs2)C(=O)C1N=Nc1ccc2ccccc2c1 (stereo not given) do in these assays?
SENP7 inh: 5; SENP8 block-1: 55*; SENP6 block: 11; TRAIL sens C8: 34; PPC-1+TRAIL kill: 10; SENP8 block-2: -2

Results for Oc1ccc2ccccc2c1N=Nc1ccccn1 ?
SENP7 inh: -5; SENP8 block-1: 41*; SENP6 block: 23; TRAIL sens C8: 18; PPC-1+TRAIL kill: 36; SENP8 block-2: 15

Results for O=c1/c(=C/c2ccccn2)sc2nc3ccccc3n12 ?
SENP7 inh: 98*; SENP8 block-1: -42; SENP6 block: 84*; TRAIL sens C8: 54*; PPC-1+TRAIL kill: 22; SENP8 block-2: 79*

Results for Cc1nc2cc(NC(=O)c3ccc([N+](=O)[O-])s3)ccc2s1 ?
SENP7 inh: 39; SENP8 block-1: 25; SENP6 block: 2; TRAIL sens C8: 31; SENP8 block-2: -7

What do the screens show for `N#C/C(=C\c1ccccc1)C(=O)N(c1ccccn1)C1CCCCC1`?
SENP7 inh: -6; SENP8 block-1: 5; SENP6 block: -26; TRAIL sens C8: -13; PPC-1+TRAIL kill: 59*; SENP8 block-2: -8

Results for O=C(COc1ccc(Cl)cc1)OCc1ccc(Cl)cc1 ?
SENP8 block-1: -1; TRAIL sens C8: -28

Results for O=C(O)c1cccc(Nc2nc(N3CCOCC3)nc(N3CCOCC3)n2)c1 ?
SENP7 inh: 0; SENP8 block-1: 16; SENP6 block: 2; TRAIL sens C8: -5; PPC-1+TRAIL kill: 4; SENP8 block-2: 2

Results for C/C(=N\NC(=O)c1cccc(N/N=C(\C)c2cc(O)ccc2O)c1)c1cc(O)ccc1O ?
SENP7 inh: 7; SENP8 block-1: 24; SENP6 block: -6; TRAIL sens C8: 55*; PPC-1+TRAIL kill: 20; SENP8 block-2: 3

What do the screens show for `CCOC(=O)c1c(C)[nH]c(C(=O)OCc2nc3ccsc3c(=O)[nH]2)c1C`?
SENP8 block-1: -45; TRAIL sens C8: 12

How did O=S(=O)(NCC(c1cccnc1)N1CCN(c2ccccc2)CC1)c1cccs1 (stereo not given) do in these assays?
SENP7 inh: -6; SENP8 block-1: 17; SENP6 block: -10; TRAIL sens C8: -22; PPC-1+TRAIL kill: 14; SENP8 block-2: -1

How did O=C(NC1CC1)C1CCN(C2CCN(C(=O)c3c(F)cccc3Cl)CC2)CC1 do in these assays?
SENP7 inh: 3; SENP8 block-1: -59; SENP6 block: 5; TRAIL sens C8: -13; SENP8 block-2: 5

How did CCc1ccc([C@H]2[C@@H]3C(=O)C[C@@H]4C(=O)N(c5ccccc5)C(=O)[C@@H]4[C@@H]3CN2S(=O)(=O)c2ccc(C)cc2)cc1 do in these assays?
SENP8 block-1: 10; TRAIL sens C8: 86*

How did COC(=O)c1cccc(NC(=O)c2cc3ccccc3o2)c1 do in these assays?
SENP7 inh: 24; SENP8 block-1: 3; SENP6 block: 41; TRAIL sens C8: 50*; SENP8 block-2: 24

What do the screens show for `CC(C)(C)OC(=O)NCc1ccc(NC(=O)c2nc[nH]c2C(=O)NCCNC(=O)c2[nH]cnc2C(=O)Nc2ccc(CNC(=O)OC(C)(C)C)cc2)cc1`?
SENP7 inh: 3; SENP8 block-1: 17; SENP6 block: 2; TRAIL sens C8: 88*; SENP8 block-2: 8

What do the screens show for `COc1ccc(C2C(C(=O)N3CCN(c4ccccc4F)CC3)c3ccccc3C(=O)N2C)cc1` (stereo not given)?
SENP7 inh: -7; SENP8 block-1: 6; SENP6 block: 0; TRAIL sens C8: 67*; PPC-1+TRAIL kill: 5; SENP8 block-2: -8

What do the screens show for `CCCn1c(C)cc(C(=O)COC(=O)c2cc(=O)[nH]c3ccccc23)c1C`?
SENP8 block-1: -233; TRAIL sens C8: 57*

What do the screens show for `Cc1onc(-c2ccccc2Cl)c1C(=O)O/N=C(\N)c1ccccc1`?
SENP7 inh: -4; SENP8 block-1: 0; SENP6 block: 3; TRAIL sens C8: 92*; SENP8 block-2: 4

Results for COc1ccccc1N1CCN(C(=O)C2CCN(S(=O)(=O)c3ccccc3)CC2)CC1 ?
SENP7 inh: 2; SENP8 block-1: 6; SENP6 block: -14; TRAIL sens C8: 4; PPC-1+TRAIL kill: 8; SENP8 block-2: 0
